Counter-ions that a name gives are not always drawn. Unmarked numbers belong to inactive results.

The test system of this assay is HepG2-TUBA1B-RELA. As to the kind of experiment: phenotypically active (imaging signature differs from DMSO and reproducible) at any of 0.3-9 uM (binary (1 = active, 0 = inactive)); higher = active. Conditions: treatment time: 24 h. The method in brief:
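Two criteria together defined phenotypic activity: deviation and reproducibility. Deviation meant ≥3 of 4 wells beyond the 95th percentile of Euclidean distances in solvent control wells, and reproducibility meant a median replicate Pearson correlation above the 95th percentile of non-replicates. Wells had been treated for 24 h at 0.3, 1, 3 or 9 µM in fifteen gene-edited A549, HepG2 and WPMY1 reporter lines before live imaging.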
On to `N[C@@H]1C[C@H]1c1ccccc1` [Tranylcypromine hydrochloride], for which the phenotypically active is 0.

For the compound `C/C=C1\CN2CC[C@]34c5cc(OC)ccc5N5C(=O)C(O)OC[C@@H]([C@H]53)[C@H]1C[C@H]24` (some centres undefined) [10-Methoxy-o-demethyltsilanine], the phenotypically active is 0.

`Fc1ccccc1C1=NCC(=S)N(CC(F)(F)F)c2ccc(Cl)cc21` [quazepam]: the phenotypically active is 0.

Consider `COc1c2c(cc3c1OCO3)CC[N+](C)=C2` [Cotarnine chloride], for which the phenotypically active is 0.

For the compound `N[C@H]1C[C@@H]1c1ccccc1` [tranylcypromine], the phenotypically active is 0.

`O=c1ccc2ccc3occc3c2o1` [Angelicin]: the phenotypically active was 0.

As for `C[C@]12COC(=O)C[C@@H]1CC[C@@H]1[C@@H]2CC[C@@]2(C)[C@H]1CC[C@]2(C)O` [oxandrolone], the phenotypically active was 0.

With `CC(C)C[C@H](CN)CC(=O)O` [pregabalin], the phenotypically active is 0.

Take `NC(=S)N/N=C/c1coc2ccccc2c1=O`: the phenotypically active is 0.

On to `O[C@H]1[C@H](O)[C@@H](O)CN2CC[C@H](O)[C@H]12` [Castanospermine], for which the phenotypically active is 0.

As to `Cc1ccc(-c2nc3ccc(C)cn3c2CC(=O)N(C)C)cc1` [zolpidem], the phenotypically active was 0.

For the compound `CN1C(CC(O)c2ccccc2)CCCC1CC(O)c1ccccc1` (centres undefined) [Lobelanidine hydrochloride], the phenotypically active was 0.

As to `CNC(=O)Oc1ccc2c(c1)[C@]1(C)CCN(C)O[C@@H]1N2C` [Geneserine], the phenotypically active was 0.

Take `COc1ccc(C(=O)OC2C[C@H]3CC[C@H](C2)N3C)cc1OC` (some centres undefined) [Convolamine hydrochloride]: the phenotypically active is 0.

Values taken from the supplement of paper PMC7411054.
